Laboratory results reported in PubChem BioAssay (NCATS).
The source made the active and inactive calls. Entries that show only a call come without a potency. Calls follow the shape of the dose curve; as a rule, active = well fitted activation curve with a large enough effect; inconclusive = small, poorly fitted or top-dose-only effect; inactive = no such curve, though single readings can be large or run the other way.

target: Parathyroid hormone/parathyroid hormone-related peptide receptor (Homo sapiens) (UniProt Q03431); experiment: qHTS for PTHR1 Agonists: Optimization Screen against the NCGC LOPAC library (AID 1347079); settings: HEK293 GP2 PTHR1 GloSensor cAMP luminescence, 1 h; series mostly up to 57.1 µM
How it was run: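 Signal increase flags agonism. GP2 cells, derived from HEK-293, express human PTHR1 and a GloSensor cAMP construct.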

Parathyroid hormone/parathyroid hormone-related peptide receptor (Homo sapiens), sequence (Q03431 whole entry, looked up): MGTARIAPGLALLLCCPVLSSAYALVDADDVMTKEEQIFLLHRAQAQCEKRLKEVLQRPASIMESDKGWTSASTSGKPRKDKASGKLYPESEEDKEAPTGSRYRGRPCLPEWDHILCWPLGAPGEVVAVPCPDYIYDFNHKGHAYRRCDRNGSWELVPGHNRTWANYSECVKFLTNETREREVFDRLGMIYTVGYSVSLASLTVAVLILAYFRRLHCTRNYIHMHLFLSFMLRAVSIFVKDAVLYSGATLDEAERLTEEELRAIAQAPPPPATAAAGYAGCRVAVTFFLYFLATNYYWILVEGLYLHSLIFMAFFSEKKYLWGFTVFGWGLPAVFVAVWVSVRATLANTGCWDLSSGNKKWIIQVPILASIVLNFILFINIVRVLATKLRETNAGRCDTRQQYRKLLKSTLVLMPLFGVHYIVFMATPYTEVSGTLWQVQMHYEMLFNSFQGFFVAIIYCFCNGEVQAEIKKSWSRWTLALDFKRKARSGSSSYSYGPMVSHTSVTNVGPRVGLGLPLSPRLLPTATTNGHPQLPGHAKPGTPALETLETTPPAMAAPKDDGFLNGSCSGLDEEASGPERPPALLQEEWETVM

Row | Structure (SMILES) | Potency
1 | CSc1nc(N)c2ncn([C@@H]3O[C@H](COP(=O)(O)OP(=O)(O)O)C(O)[C@H]3O)c2n1 (some centres not stated) | inactive
2 | NCCS(=O)O | inactive
3 | OC[C@H]1O[C@H](n2cnc3c(N[C@H]4CCC[C@@H]4O)ncnc32)[C@H](O)[C@@H]1O | inactive
4 | CCN1C(=O)C=CC1=O | inactive
5 | COc1ccc2c(c1)c(CC(=O)O)c(C)n2C(=O)c1ccccc1 | inactive
6 | Cn1c(=O)[nH]c2ncn(C)c2c1=O | inactive
7 | O=S(=O)(c1cccc2c(Cl)cccc12)N1CCCNCC1 | inactive
8 | C=C1C(=O)O[C@@H]2[C@H]3O[C@]3(C)CCC=C(C)CC[C@@H]12 | inactive
9 | CCC1(O)CC2CN(CCc3c([nH]c4ccccc34)[C@@](C(=O)OC)(c3cc4c(cc3OC)N(C)C3[C@]45CCN4CC=C[C@@](CC)([C@@H](OC(C)=O)[C@]3(O)C(=O)OC)[C@H]45)C2)C1 (some centres not stated) | inactive
10 | CC[n+]1c(/C=C/C=C2/N(C)c3ccccc3C2(C)C)sc2ccccc21 | inactive
11 | Nc1ccc(-c2ccc3ccccc3n2)cc1 | inactive
12 | Cc1cccc(C)c1OCC(N)C(C)C (configuration not stated) | inactive
13 | CCCCCCCCCCCCCCSCC(=O)O | inactive
14 | N#Cc1cc([N+](=O)[O-])c2sc(C(N)=O)[n+]([O-])c2c1 | inactive
15 | Cn1c(=O)c2[nH]c(C3CCCC3)nc2n(C)c1=O | inactive
16 | CCCCOC(=O)NS(=O)(=O)c1sc(CC(C)C)cc1-c1ccc(Cn2c(CC)nc3c(C)cc(C)nc32)cc1 | inactive

Row | Structure (SMILES) | Potency
17 | Fc1ccc(CN(C2=NCCN2)c2c(Cl)cccc2Cl)cc1 | inactive
18 | CC(=O)NCCc1c[nH]c2ccc(O)cc12 | inactive
19 | COc1ccc(NC(=O)c2ccc(-c3ccc(-c4noc(C)n4)cc3C)cc2)cc1N1CCN(C)CC1 | inactive
20 | CC(C)NC[C@H](O)COc1cccc2ccccc12 | inactive
21 | CC(=O)O[C@H]1CC2(C)[C@@H](C[C@@H](O)[C@H]3[C@@]4(C)CC[C@@H](O)[C@@H](C)[C@@H]4CC[C@@]32C)C1=C(CCC=C(C)C)C(=O)O (some centres not stated) | inactive
22 | N=C(N)SCCN | inactive
23 | C=CCN1CCc2c(cc(O)c(O)c2Cl)C(c2ccccc2)C1 (configuration not stated) | inactive
24 | c1ccc(C(NCc2cccnc2)(c2ccccc2)c2ccccc2)cc1 | inactive
25 | C#CCn1c(=O)c2c(ncn2C)n(C)c1=O | inactive
26 | COc1ccc(C(=O)NCc2cccnc2)cc1C(=O)NCc1cccnc1 | inactive
27 | CC(C)(CO)Cc1cc(C(C)(C)C)c(O)c(C(C)(C)C)c1 | inactive
28 | COc1cc(/C=C(\C#N)C(=O)c2ccc(O)c(O)c2)cc(I)c1O | inactive
29 | CCCCCCCCCCCCCCCCCCOC[C@H](COP(=O)([O-])OCC[N+](C)(C)C)OC | inactive
30 | COc1cc(CC(=O)O)ccc1O | inactive
31 | Oc1ccc(/C=C/c2ccc(/C=C/c3ccc(O)cc3)c(Br)c2)cc1 | inactive
32 | N[C@@H](CCC(=O)N[C@H](CSN=O)C(=O)NCC(=O)O)C(=O)O | inactive
